# This is a sample that favours compounds with a hit; in the whole collection about 4.8% have one here.
# HepG2 tox: counter-screen for TGF-b inhibitors: cytotoxicity in HepG2 cells | AID 588856 | hit rate 0.76% among 410,000 | Potency, µM (titrated, usually from 46.1 µM), for the others: at the top dose activity change, negative = cytotoxicity, usual class: cytotoxic | HepG2 CAGA-GFP viability, ATP luminescence, 18 h; further: potency means the concentration at half of the fitted maximal effect
#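 CellTiter-Glo luminescence gave cytotoxicity after 18 hours at 37 degrees C. The cells were HepG2 CAGA-GFP in 1% FBS DMEM, stimulated with 500 pg/mL TGF-beta after compound addition. %Activity was normalised to no-cell wells (complete cell-killing) and DMSO (no toxicity), and curves were fitted and classified.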
# DRD3 agonist: D3 dopamine receptor (human) agonism; P35462; D3R DiscoveRx beta-arrestin cells, luminescence, 90 min; max activation, %; hit rate 0.58% among 410,000; in the data active means max activation above about 30%; further: 0% is about no effect
# Target sequence (P35462 whole entry, looked up): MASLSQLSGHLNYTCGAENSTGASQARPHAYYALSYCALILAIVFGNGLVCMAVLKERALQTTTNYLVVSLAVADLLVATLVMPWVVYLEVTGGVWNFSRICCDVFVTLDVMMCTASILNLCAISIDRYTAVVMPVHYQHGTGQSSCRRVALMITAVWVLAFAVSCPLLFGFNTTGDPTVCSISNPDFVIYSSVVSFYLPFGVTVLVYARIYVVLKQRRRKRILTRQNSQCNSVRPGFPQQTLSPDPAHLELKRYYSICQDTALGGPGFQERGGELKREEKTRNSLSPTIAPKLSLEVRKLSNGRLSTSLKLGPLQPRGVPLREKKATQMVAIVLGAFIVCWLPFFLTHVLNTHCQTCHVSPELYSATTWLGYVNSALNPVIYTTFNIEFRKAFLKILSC
#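 Agonist-mode cell screen: cells plated at 1500/well and incubated overnight at 37 °C, then exposed to library compounds for 90 min at 37 °C. Detection reagent was added for 30–60 min at room temperature, and luminescence was read.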
# TGFb inhibitor: blocks TGF-b signaling; HepG2 CAGA-GFP TGF-b/SMAD3 reporter, GFP fluorescence, 18 h; TGF-beta stimulated, 500 pg/mL final; Potency, µM (top dose mostly 46.1 µM), for inactives: at the top dose activity, negative = inhibition, most hits filed as inhibitors; hit rate 1.2% among 410,000; AID 588855; further: potency means the concentration at half of the fitted maximal effect; on the % scale 0 is the no-effect control and ±100 the full control effect; nearly all actives have a fitted effect of over 65% in size
#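 Per well, imaged GFP fluorescence of HEPG2 CAGA-GFP cells gives the signal; cells get compound, then TGF-beta (500 pg/mL final), 18 h at 37 degrees C; %Activity versus -TGF-beta and +DMSO controls.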
# DRD3 antagonist: D3 dopamine receptor (human) antagonism | P35462 | D3R cells, DiscoveRx beta-arrestin luminescence, antagonist mode; stronger effect = lower value | max response, negative = inhibition, % | hit rate 2.5% among 360,000; in the data active means max response below about -50%; inconclusive means no clear call, values can overlap the other calls; further: on the % scale 0 is the no-effect control and ±100 the full control effect
#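 Cells plated overnight at 1500 cells/well, then exposed to library compounds with dopamine controls for 90 minutes at 37 degrees C. DiscoveRx reagent added for 30–60 minutes at room temperature; luminescence read, quantitative HTS format.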
# S2 tox: cell viability loss in ATXN counter-screen | S2 cells (HEK-293 line with an ATXN2-luciferase reporter) viability, CellTiter-Fluor protease fluorescence, 24 h | Potency, µM (top dose mostly 56.7 µM), hits mostly cytotoxic | hit rate 0.49% among 400,000 | AID 651635; further: potency means the concentration at half of the fitted maximal effect; nearly all actives have a fitted effect of over 40% in size
# ATXN2 expr inh: ATXN2 expression inhibition. HEK-293 ATXN2-luciferase reporter, luminescence, 24 h. Potency, µM (highest dose often 57 µM), without a hit: at the top dose activity change, negative = inhibition, hits mostly inhibitors. hit rate 0.72% among 360,000. AID 1745845; further: potency means the concentration at half of the fitted maximal effect; on the % scale 0 is the no-effect control and ±100 the full control effect; nearly all actives have a fitted effect of over 55% in size
#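 ATXN2-luciferase reporter cells (luciferase flanked by upstream and downstream ATXN2 gene portions) were treated 24 h at 37 °C with compounds at up to 57 uM. SteadyGlo luminescence gave expression; GF-AFC fluorescence gave viability.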
# Active calls of the source: *; i = inactive; u = inconclusive; x = not tested or not shown. Unless noted, the call rests on the fitted dose curve; in most records, active means well fitted curve in the direction sought with a large enough effect; inconclusive means small, poorly fitted or top-dose-only effect, or another doubt; inactive means no such curve, though single readings can be large; an effect the other way counts as inactive or inconclusive.
SMILES,HepG2 tox,DRD3 agonist,TGFb inhibitor,DRD3 antagonist,S2 tox,ATXN2 expr inh
CCOc1ccccc1NC(=O)CSc1nc2cc(OC)c(OC)cc2c2nc(CCn3c(C)nc4ccccc43)nn12,-14%,-3,6%,x,i,-13%
CC(=O)Nc1ccc(N=Cc2c(O)ccc3ccccc23)cc1,1%,3,2%,11,u,x
O=C(N/N=C/c1cc([N+](=O)[O-])ccc1O)C(O)(c1ccccc1)c1ccccc1,-19%,-23,-6%,-55*,u,u
CCOC(=O)C1CCN(c2c(C(=O)c3ccc(OCC)cc3)cnc3ccc(OC)cc23)CC1,-32%,-3,8.9µM*,x,u,u
O=C(NCCCN1CCOCC1)/C(=C/c1ccc(-c2cccc([N+](=O)[O-])c2)o1)NC(=O)c1ccccc1,-33%,-1,-2%,3,u,x
CN(C)CC=CC(=O)Nc1cc2c(Nc3ccc(F)c(Cl)c3)ncnc2cc1O[C@H]1CCOC1,x,x,x,x,x,27µM*
O=S(=O)(c1ccc(Cl)cc1)c1nc(-c2ccccc2F)oc1NCCCN1CCOCC1,-41%,-31,1%,-60*,i,-13%
CCN(CC)c1ccc(NC(=O)c2cnn(-c3ccccc3)c2-n2cccc2)c(C)c1,-16%,-7,0%,x,i,-12%
O=C(NCc1ccc2c(c1)OCO2)c1ccc(N2CCCCCC2)c([N+](=O)[O-])c1,-19%,-11,0%,-60*,i,16%
O=C1ON=C(c2ccccc2)/C1=C/c1ccc(-c2ccccc2[N+](=O)[O-])o1,-37%,-10,20µM*,-18,i,8%
Fc1ccc(CN2CCN3CCCC3C2C2CCCCC2)cc1F (configuration not stated),-12%,-13,11%,-78*,i,-33%
O=C(c1ccc2ccccc2c1)N1CCN(Cc2ccccc2)CC1,-29%,-18,u,-86*,i,9%
CC(C)(C)n1ncc2c(=O)n(Cc3ccc(SC(=O)O)cc3Cl)cnc21,-10%,x,-15%,x,x,x
O=C(O)CN1C2=NCCCN2c2ccccc21,17%,-2,5%,-17,i,-17%
CC(=O)c1ccc(OCCCC(=O)Nc2ccc(Cl)c(S(=O)(=O)N3CCOCC3)c2)cc1,-5%,2,u,19,i,x
COc1ccc(C(CNC(=S)NCc2ccccc2)N2CCCC2)cc1 (configuration not stated),-4%,-35,-1%,-58*,i,-3%
Cc1ccc2cc3cc(C(=O)NCCCN4CCc5ccccc5C4)oc3nc2c1,-11%,-12,-12%,-55*,i,3%
Cc1cc(C)cc(NC(=O)C(=O)NC(C)c2ccccc2)c1 (configuration not stated),-2%,-6,-20%,x,i,-2%
CCN1CCCC1CN(Cc1cc2ccc(C)cc2[nH]c1=O)C(=S)Nc1ccccc1C(=O)OC (configuration not stated),-24%,-11,-5%,-65*,i,-15%
CCCCC1=CC2=C(c3ccco3)C(=O)C(C)(OC(=O)c3ccc(OC)cc3)C(=O)C2=CN1CCOC (configuration not stated),0%,-12,3%,-6,i,4%
Cc1nnc(SCc2nc(N)nc(Nc3ccccc3)n2)s1,1%,0,2%,4,i,36%
O=C(CN1CCC(C(=O)c2ccc(Cl)cc2)CC1)Nc1ccc2c(c1)OCCO2,-1%,-27,u,-76*,i,-14%
COC(=O)C1CCCN1C(=O)c1cccs1 (configuration not stated),6%,-4,13%,-76*,i,-10%
COC(=O)c1cc(Cl)ccc1OC,x,x,x,x,i,7%
CCNc1cc2oc(=O)c(CN3CCOCC3)c(C)c2cc1C,-25%,-12,-11%,-67*,x,0%
CC(C)(C)OC(=O)CNC(=O)c1[nH]cnc1C(=O)Nc1ccc(CNC(=O)OC(C)(C)C)cc1,-18%,9,u,142,u,32µM*
Cc1ccccc1N1CC(=O)N(c2ccccc2C)CC1=O,-5%,1,11%,15,i,-1%
